# For part of these data: Results with a measured potency or affinity are listed apart. Activity calls are given as the source filed them. Unless noted, no rule for the calls is given here.
# Legend:
# [1] = antimalarial activity against Dd2 strain (AID 2302;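 active = growth inhibition above 50% at the single 2 µM test dose, taken to imply half-maximal potency below 2 µM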;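 also: 0% = DMSO untreated growth and 100% = chloroquine plus artemisinin killed control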); details: P. falciparum Dd2 in RBCs, LDH growth readout, 72 h; at 2 µM; hits give high values
# [2] = HepG2 cytotoxicity, primary screen, cytotoxicity control for P. falciparum antimalarial project, cell-based, ATP luminescence (AID 2303;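 active = inhibition above 50%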;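 also: 0% = DMSO wells and 100% = digitonin-killed cells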); details: HepG2 viability, 24-48 h, at 10 µM, hits give high values
# [3] = target: L-lactate dehydrogenase (Plasmodium falciparum (isolate CDC / Honduras)) (UniProt Q27743); assay: PfLDH activity inhibition – cell lysate, 3D7 strain, counter-screen for P. falciparum growth inhibition project (AID 2304);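 also: 0% = vehicle and 100% = reference inhibitor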; details: P. falciparum 3D7 crude extract, LDH APAD/NBT absorbance; at 2 µM; hits give high values
# Chain of L-lactate dehydrogenase (Plasmodium falciparum (isolate CDC / Honduras)) (Q27743 whole entry, looked up): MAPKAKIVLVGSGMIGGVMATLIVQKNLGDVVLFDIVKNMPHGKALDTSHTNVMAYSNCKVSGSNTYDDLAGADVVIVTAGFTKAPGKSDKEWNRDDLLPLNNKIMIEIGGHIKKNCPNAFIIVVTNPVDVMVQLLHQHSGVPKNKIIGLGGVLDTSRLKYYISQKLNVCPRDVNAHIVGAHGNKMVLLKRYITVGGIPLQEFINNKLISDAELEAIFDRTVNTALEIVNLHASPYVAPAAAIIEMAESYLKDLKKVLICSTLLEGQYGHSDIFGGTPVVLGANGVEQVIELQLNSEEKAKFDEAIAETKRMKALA
# [4] = inhibition of 3D7 malaria parasite growth – strain 3D7 (AID 2306);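 also: 0% = DMSO wells and 100% = chloroquine plus artemisinin control wells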; details: P. falciparum 3D7 erythrocytic growth, LDH absorbance, 72 h; at 2 µM; hits give high values
# [5] = target: Calcium-dependent protein kinase 1 (Plasmodium falciparum (isolate 3D7)) (UniProt P62344); assay: PfCDPK1 kinase inhibitors, biochemical, TCAMS library (AID 1159585; cut-off not given, nearly all actives have IC50 up to about 0.98 µM;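 also: inhibitors leave more ATP so luminescence rises with inhibition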); details: recombinant PfCDPK1, Kinase-Glo ATP depletion luminescence
# Chain of Calcium-dependent protein kinase 1 (Plasmodium falciparum (isolate 3D7)) (P62344 whole entry, looked up): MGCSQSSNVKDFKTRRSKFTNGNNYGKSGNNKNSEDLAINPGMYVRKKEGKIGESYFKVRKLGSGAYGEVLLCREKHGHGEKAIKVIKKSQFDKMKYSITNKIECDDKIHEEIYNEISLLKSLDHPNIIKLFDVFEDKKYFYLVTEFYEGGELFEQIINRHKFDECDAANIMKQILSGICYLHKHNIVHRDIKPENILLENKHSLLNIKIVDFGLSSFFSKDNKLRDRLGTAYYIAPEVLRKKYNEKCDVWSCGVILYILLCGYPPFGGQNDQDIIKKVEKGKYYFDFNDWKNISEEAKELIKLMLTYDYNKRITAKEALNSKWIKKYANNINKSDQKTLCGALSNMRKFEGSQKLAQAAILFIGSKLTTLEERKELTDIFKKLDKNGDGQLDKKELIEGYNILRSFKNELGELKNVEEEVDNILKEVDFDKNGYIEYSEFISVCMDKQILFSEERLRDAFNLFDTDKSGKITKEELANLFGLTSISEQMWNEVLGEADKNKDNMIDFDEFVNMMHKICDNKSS
# [6] = target: Plasmodium falciparum protein kinase 6 (PK6, PF3D7_1337100) (UniProt Q8IDW1); assay: PfPK6 kinase inhibitors, biochemical, TCAMS library (AID 1159586); details: recombinant PfPK6, Kinase-Glo ATP depletion luminescence
# Chain of Plasmodium falciparum protein kinase 6 (PK6, PF3D7_1337100) (Q8IDW1 1-305): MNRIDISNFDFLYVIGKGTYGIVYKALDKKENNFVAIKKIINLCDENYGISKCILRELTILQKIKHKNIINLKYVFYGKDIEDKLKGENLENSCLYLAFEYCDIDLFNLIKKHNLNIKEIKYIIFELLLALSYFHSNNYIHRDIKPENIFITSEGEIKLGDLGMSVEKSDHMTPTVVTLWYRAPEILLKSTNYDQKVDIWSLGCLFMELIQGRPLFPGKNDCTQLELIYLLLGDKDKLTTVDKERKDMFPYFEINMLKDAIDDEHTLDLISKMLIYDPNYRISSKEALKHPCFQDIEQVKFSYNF
# [7] = target: Protein kinase 7 (PK7), Plasmodium falciparum 3D7 (PF3D7_0213400) (UniProt Q7YTF7); assay: inhibition of Plasmodium PK7 catalytic activity – biochemical, TCAMS antimalarial set, Kinase-Glo luminescence (AID 1159587); details: recombinant PfPK7, Kinase-Glo ATP depletion luminescence
# Chain of Protein kinase 7 (PK7), Plasmodium falciparum 3D7 (PF3D7_0213400) (Q7YTF7 1-343): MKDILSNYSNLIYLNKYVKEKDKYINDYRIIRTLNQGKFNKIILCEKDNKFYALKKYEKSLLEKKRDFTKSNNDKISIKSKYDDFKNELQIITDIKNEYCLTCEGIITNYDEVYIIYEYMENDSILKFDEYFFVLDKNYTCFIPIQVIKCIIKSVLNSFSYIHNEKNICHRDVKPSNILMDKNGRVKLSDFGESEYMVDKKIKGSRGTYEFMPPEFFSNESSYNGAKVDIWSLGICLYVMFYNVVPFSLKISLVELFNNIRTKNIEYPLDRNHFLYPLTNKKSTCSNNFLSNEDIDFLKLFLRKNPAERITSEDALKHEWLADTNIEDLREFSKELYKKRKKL
# [8] = target: Calcium-dependent protein kinase 4 (Plasmodium falciparum (isolate 3D7)) (UniProt Q8IBS5); assay: PfCDPK4 kinase inhibitors, biochemical, TCAMS library (AID 1159588; cut-off not given, nearly all actives have IC50 up to about 0.91 µM); details: recombinant PfCDPK4, Kinase-Glo ATP depletion luminescence
# Chain of Calcium-dependent protein kinase 4 (Plasmodium falciparum (isolate 3D7)) (Q8IBS5 whole entry, looked up): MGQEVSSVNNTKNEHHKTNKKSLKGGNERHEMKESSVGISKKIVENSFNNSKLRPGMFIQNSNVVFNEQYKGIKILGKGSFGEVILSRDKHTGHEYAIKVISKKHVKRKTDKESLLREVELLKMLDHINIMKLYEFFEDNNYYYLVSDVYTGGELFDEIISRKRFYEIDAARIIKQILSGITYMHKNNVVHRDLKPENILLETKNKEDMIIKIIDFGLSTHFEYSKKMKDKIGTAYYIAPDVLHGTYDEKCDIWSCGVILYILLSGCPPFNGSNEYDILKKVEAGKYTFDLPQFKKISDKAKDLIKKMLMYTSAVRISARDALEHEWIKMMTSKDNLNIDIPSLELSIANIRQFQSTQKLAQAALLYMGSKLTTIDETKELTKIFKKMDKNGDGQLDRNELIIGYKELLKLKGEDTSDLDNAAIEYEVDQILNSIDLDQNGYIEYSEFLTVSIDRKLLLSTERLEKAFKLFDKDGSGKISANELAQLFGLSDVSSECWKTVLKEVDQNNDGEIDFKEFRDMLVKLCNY
SMILES,growth inhibition [1],inhibition [2],inhibition [3],growth inhibition [4],outcome [5],outcome [6],outcome [7],outcome [8]
CC1(C)[C@H]2CC[C@]1(C)CN(CC(O)Cn1c3ccccc3c3cc(I)ccc31)C2 (stereo partly drawn),82% (active),-7% (inactive),1% (inactive),94% (active),inactive,inactive,inactive,inactive
CN1CCC(Oc2ccc(CN3CC[C@H](NC(=O)c4ccc(Cl)c(Cl)c4)C3)c3ccccc23)C1 (stereo partly drawn),82% (active),52% (active),3% (inactive),100% (active),inactive,inactive,inactive,inactive
CCN(CC)C(=NCCCCCCN=C(NC(N)=NCc1ccc(Cl)cc1)N(CC)CC)NC(N)=NCc1ccc(Cl)cc1,100% (active),18% (inactive),-3% (inactive),100% (active),inactive,inactive,inactive,inactive
COc1ccc2nc(C)cc(Nc3ccc(Cl)c(Cl)c3)c2c1,99% (active),30% (inactive),-8% (inactive),100% (active),inactive,inactive,inactive,inactive
CN(C)c1ccc(C=C2SC(=N)N(c3nccs3)C2=O)cc1,50% (active),38% (inactive),2% (inactive),97% (active),inactive,inactive,inactive,inactive
CC(=O)N(C)C1CCN(Cc2cccc(-c3ccc(-c4nc5ccc(C(F)(F)F)cc5[nH]4)cc3)c2)C1 (stereo not drawn),94% (active),31% (inactive),3% (inactive),100% (active),inactive,inactive,inactive,inactive
Cc1cccc2[nH]c(-c3ccc(-c4cccc(CNC5CCN(C)CC5)c4)s3)nc12,73% (active),21% (inactive),2% (inactive),98% (active),inactive,inactive,inactive,inactive
COc1ccc2nccc(N3CCC(CCNCc4ccc5c(n4)NC(=O)CO5)CC3)c2n1,72% (active),19% (inactive),-7% (inactive),101% (active),inactive,inactive,inactive,inactive
O=C(CSc1nc2ccccc2c(=O)n1CC1CCCO1)Nc1cc(C(F)(F)F)ccc1Cl (stereo not drawn),95% (active),12% (inactive),-2% (inactive),97% (active),inactive,inactive,inactive,inactive
CC(C)Oc1cc2c(cc1NS(=O)(=O)c1ccc(-c3ccc(Cl)s3)cc1F)CCN(C)CC2,1% (inactive),23% (inactive),-5% (inactive),99% (active),inactive,inactive,inactive,inactive
COc1ccc2nccc([C@@H](O)CN3CCC(c4cc(-c5ccc(Cl)cc5)n[nH]4)CC3)c2n1,56% (active),43% (inactive),0% (inactive),97% (active),inactive,inactive,inactive,inactive
O=[N+]([O-])c1ccc2nc(Nc3ccc(Cl)c(Cl)c3)c(Nc3ccc(Cl)c(Cl)c3)nc2c1,99% (active),1% (inactive),3% (inactive),101% (active),inactive,inactive,inactive,inactive
CC[C@H](C)CNC(=O)c1ccnc(-c2cccc(CN3CCC(N4CCCC4)CC3)c2)c1,12% (inactive),-8% (inactive),-2% (inactive),97% (active),inactive,inactive,inactive,inactive
O=C(N[C@@H](CC1CCCCC1)C(=O)NCCN1CCCC1)c1ccc(O)c(-c2ccc(Cl)c(Cl)c2)c1,99% (active),16% (inactive),2% (inactive),99% (active),inactive,inactive,inactive,inactive
CNCCNCc1cccc(-c2ccc(-c3nc4ccccc4[nH]3)cc2)c1,27% (inactive),13% (inactive),-6% (inactive),99% (active),inactive,inactive,inactive,inactive
CCN(Cc1ccc(-c2ccc(C(F)(F)F)cc2)cc1)C(=O)Cn1c(SCc2cccc(F)c2F)cc(=O)c2cc(CN3CCCCC3)ccc21,50% (active),95% (active),2% (inactive),101% (active),inactive,inactive,inactive,inactive
N#Cc1ccc2c(c1)CCN(CCC1CCC(NC(=O)c3cc4cccc([N+](=O)[O-])c4[nH]3)CC1)C2 (stereo not drawn),28% (inactive),-4% (inactive),-5% (inactive),100% (active),inactive,inactive,inactive,inactive
CO/C(=C\C=C\c1cc2cc(Cl)c(Cl)cc2[nH]1)C(=O)NC1CCN(CCCc2ccccc2)CC1,75% (active),59% (active),0% (inactive),93% (active),inactive,inactive,inactive,inactive

SMILES,growth inhibition [1],inhibition [2],inhibition [3],growth inhibition [4],outcome [5],outcome [6],outcome [7],outcome [8]
Cc1cccc2[nH]c(-c3ccc(-c4ccc(NC(=O)C(C)CN(C)C)cc4)s3)nc12 (stereo not drawn),98% (active),23% (inactive),0% (inactive),100% (active),inactive,inactive,inactive,inactive
O=C(Nc1ccc(F)c(Cl)c1)c1cc([N+](=O)[O-])cc2cn[nH]c12,67% (active),32% (inactive),-4% (inactive),100% (active),inactive,inactive,inactive,inactive
Cc1cccc(C(=O)Nc2ccnc(N3CCC(N(C)Cc4cccc(O)c4)CC3)c2)c1,41% (inactive),7% (inactive),-1% (inactive),95% (active),inactive,inactive,inactive,inactive
O=C(NCC1CCC(C(=O)NC2CCCc3ccccc32)CC1)c1ccc(O)c(-c2ccc(Cl)c(Cl)c2)c1 (stereo not drawn),86% (active),-5% (inactive),-4% (inactive),93% (active),inactive,inactive,inactive,inactive
O=C(Nc1cccc(F)c1)N1CCC(NS(=O)(=O)c2ccc(Br)cc2)CC1,23% (inactive),4% (inactive),-1% (inactive),93% (active),inactive,inactive,inactive,inactive
CC1(C)N=C(N)N=C(N)N1OCCCOc1ccc([N+](=O)[O-])cc1,80% (active),68% (active),0% (inactive),94% (active),inactive,inactive,inactive,inactive
CCNC(C)(C)CN(Cc1ccc(-c2ccc(C(F)(F)F)cc2)cc1)C(=O)Cn1c(SCc2ccc(F)cc2)nc(=O)c2c1CCC2,94% (active),99% (active),2% (inactive),95% (active),inactive,inactive,inactive,inactive
CN(Cc1ccc(-c2ccc(C(F)(F)F)cc2)cc1)C(=O)Cn1c(CCc2cccc(F)c2F)nc(=O)c2ccc(N3CCN(CCN4CCCCC4)CC3)nc21,100% (active),100% (active),5% (inactive),101% (active),inactive,inactive,inactive,inactive
CCOC(=O)c1ccc(-c2c(C(F)(F)F)noc2-c2cc(CC)c(OC)cc2O)o1,95% (active),-7% (inactive),1% (inactive),100% (active),inactive,inactive,inactive,inactive
Cc1ccc(C2CC(c3cccs3)=NN2C(=O)c2ccc(Br)o2)cc1 (stereo not drawn),69% (active),11% (inactive),0% (inactive),99% (active),inactive,inactive,inactive,inactive
Cc1cc(Nc2ccnc(-c3ccc(Cl)cc3)n2)ccn1,23% (inactive),6% (inactive),-4% (inactive),94% (active),inactive,inactive,inactive,inactive
CS(=O)(=O)CCCNCc1ccc(-c2cc3c(Nc4ccc(OCc5ccccc5)cc4)ncnc3cn2)o1,16% (inactive),10% (inactive),-8% (inactive),87% (active),inactive,inactive,inactive,inactive
CC(=O)Nc1nc(C(=O)Nc2cccc(-c3ccc(-c4nc5c(C)cccc5[nH]4)s3)c2)cs1,67% (active),14% (inactive),-2% (inactive),101% (active),inactive,inactive,inactive,inactive
N#Cc1ccc2c(c1)CCN(CCC1CCC(NC(=O)c3ccc(-c4ccccc4)s3)CC1)CC2 (stereo not drawn),36% (inactive),6% (inactive),0% (inactive),99% (active),inactive,inactive,inactive,inactive
CS(=O)(=O)c1ccc(-c2nc(NCC3CCCCC3)cc(C(F)(F)F)n2)cc1,76% (active),-9% (inactive),2% (inactive),83% (active),inactive,inactive,inactive,inactive
COc1ccc2ncc(F)c(CCN3CCC(NCc4cc5c(cn4)OCCS5)CC3)c2c1,40% (inactive),4% (inactive),-6% (inactive),89% (active),inactive,inactive,inactive,inactive
CN1CCN(c2ccc3nccc(CCN4CCC(NCc5ccc6c(n5)NC(=O)CO6)CC4)c3n2)CC1,3% (inactive),9% (inactive),-1% (inactive),97% (active),inactive,inactive,inactive,inactive
O=C(CC1NC(=O)c2ccccc21)Nc1ccc(-c2cccc(-c3nc4ccc(C(F)(F)F)cc4[nH]3)c2)cc1 (stereo not drawn),36% (inactive),69% (active),-4% (inactive),95% (active),inactive,inactive,inactive,inactive

# From PubChem BioAssay
